Measurements taken from publication PMC7862700, “An all-to-all approach to the identification of sequence-specific readers for epigenetic DNA modifications on cytosine”.

Columns and labels:
Assay in all cases: DAPPL (digital affinity profiling via proximity ligation, sequencing); 10 mM Tris-HCl pH 7.5, 50 mM NaCl, 1 mM DTT, 4% glycerol, room temperature, 30 min; GST-TFs on glutathione beads, 16-mer random dsDNA library, 0.1% formaldehyde crosslink after washing; high values mean tight binding
FLI1 = biological target: T1, FLI1 (Homo sapiens, UniProt Q01543 1-452); settings: protein: recombinant; tags: N-terminal GST; dsDNA, one strand shown
T1 sequence: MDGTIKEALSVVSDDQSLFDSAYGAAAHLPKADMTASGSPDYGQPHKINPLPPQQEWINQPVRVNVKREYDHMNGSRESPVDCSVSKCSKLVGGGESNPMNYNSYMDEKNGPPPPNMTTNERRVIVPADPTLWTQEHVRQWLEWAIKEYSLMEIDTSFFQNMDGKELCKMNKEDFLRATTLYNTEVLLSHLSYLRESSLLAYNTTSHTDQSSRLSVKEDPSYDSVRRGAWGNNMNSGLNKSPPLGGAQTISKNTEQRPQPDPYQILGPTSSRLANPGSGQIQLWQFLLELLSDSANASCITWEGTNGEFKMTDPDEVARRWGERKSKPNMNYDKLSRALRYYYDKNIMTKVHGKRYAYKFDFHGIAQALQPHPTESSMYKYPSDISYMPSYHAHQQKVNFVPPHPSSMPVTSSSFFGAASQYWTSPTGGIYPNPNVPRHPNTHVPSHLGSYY
Outline: (§1)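 Yeast served to express human transcription factors as GST fusions, which were then captured on glutathione beads and labelled with DNA barcodes. Pooled with a tag-only sample, they were incubated with 200 nmole of a 16-mer random double-stranded DNA library for 30 min at room temperature in Tris/NaCl/DTT/glycerol buffer, washed, crosslinked with 0.1% formaldehyde, ligated by proximity, amplified by PCR and sequenced. Dividing each hexamer's read frequency for a factor by its frequency for the tag-only sample gives the binding signal.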

ELK1 = biological target: T2, ELK1 (Homo sapiens, UniProt P19419 1-428); settings: protein: recombinant; tags: N-terminal GST; dsDNA, one strand shown
T2 sequence: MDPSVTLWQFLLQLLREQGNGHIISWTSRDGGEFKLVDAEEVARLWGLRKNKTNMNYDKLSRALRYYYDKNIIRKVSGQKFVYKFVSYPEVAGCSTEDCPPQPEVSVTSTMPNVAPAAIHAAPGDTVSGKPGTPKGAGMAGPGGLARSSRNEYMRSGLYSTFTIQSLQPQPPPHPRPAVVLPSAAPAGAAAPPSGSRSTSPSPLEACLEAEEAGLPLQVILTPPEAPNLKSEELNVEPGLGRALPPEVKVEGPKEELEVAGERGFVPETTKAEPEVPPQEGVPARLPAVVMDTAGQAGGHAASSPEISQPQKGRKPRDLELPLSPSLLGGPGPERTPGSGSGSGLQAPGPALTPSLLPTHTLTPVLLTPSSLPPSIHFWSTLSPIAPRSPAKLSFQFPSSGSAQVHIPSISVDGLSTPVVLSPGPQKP
Outline: as §1

GABPA = biological target: T3, GABPA (Homo sapiens, UniProt Q06546 1-454); settings: protein: recombinant; tags: N-terminal GST; dsDNA, one strand shown
T3 sequence: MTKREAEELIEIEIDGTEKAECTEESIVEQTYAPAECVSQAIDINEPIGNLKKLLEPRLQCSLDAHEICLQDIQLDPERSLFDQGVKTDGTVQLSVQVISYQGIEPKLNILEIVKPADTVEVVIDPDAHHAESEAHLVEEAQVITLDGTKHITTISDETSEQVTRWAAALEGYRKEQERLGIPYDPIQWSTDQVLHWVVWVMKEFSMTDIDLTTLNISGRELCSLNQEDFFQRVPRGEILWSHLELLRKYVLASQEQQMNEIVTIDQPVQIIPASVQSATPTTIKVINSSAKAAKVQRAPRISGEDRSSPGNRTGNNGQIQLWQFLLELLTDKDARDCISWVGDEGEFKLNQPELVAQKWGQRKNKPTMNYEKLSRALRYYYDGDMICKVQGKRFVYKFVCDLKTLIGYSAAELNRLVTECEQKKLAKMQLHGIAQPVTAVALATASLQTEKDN
Outline: as §1

ERG = biological target: T4, ERG (Homo sapiens, UniProt P11308 1-479); settings: protein: recombinant; tags: N-terminal GST; dsDNA, one strand shown
T4 sequence: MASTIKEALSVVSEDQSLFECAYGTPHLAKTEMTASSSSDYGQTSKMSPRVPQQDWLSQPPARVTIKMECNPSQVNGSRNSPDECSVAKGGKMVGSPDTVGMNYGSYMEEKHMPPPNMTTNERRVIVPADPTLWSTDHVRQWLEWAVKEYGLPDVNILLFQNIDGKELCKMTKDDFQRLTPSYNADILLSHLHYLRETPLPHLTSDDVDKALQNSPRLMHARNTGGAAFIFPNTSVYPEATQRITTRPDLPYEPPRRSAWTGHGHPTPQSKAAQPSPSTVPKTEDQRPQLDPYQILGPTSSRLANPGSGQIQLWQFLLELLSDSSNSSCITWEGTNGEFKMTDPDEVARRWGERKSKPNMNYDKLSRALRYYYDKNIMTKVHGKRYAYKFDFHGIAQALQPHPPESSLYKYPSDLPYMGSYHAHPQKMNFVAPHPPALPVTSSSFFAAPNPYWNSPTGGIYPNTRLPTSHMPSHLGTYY
Outline: as §1

ELF1 = ELF1 (Homo sapiens, UniProt P32519 1-619); settings: protein: recombinant; tags: N-terminal GST; dsDNA, one strand shown
Outline: as §1

EHF = biological target: T5, EHF (Homo sapiens, UniProt Q9NZC4 1-300); settings: protein: recombinant; tags: N-terminal GST; dsDNA, one strand shown
T5 sequence: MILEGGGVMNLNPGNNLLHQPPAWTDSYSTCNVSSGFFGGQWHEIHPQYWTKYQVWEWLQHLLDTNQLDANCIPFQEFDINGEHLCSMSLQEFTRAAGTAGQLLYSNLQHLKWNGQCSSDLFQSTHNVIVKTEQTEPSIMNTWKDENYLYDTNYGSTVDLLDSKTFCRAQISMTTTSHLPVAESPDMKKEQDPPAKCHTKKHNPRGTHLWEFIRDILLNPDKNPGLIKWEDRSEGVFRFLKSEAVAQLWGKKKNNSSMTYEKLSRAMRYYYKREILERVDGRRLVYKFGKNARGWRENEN
Outline: as §1

SPIB = SPIB (Homo sapiens, UniProt Q01892 1-262); settings: protein: recombinant; tags: N-terminal GST; dsDNA, one strand shown
Outline: as §1

ELK3 = biological target: T6, ELK3 (Homo sapiens, UniProt P41970 1-407); settings: protein: recombinant; tags: N-terminal GST; dsDNA, one strand shown
T6 sequence: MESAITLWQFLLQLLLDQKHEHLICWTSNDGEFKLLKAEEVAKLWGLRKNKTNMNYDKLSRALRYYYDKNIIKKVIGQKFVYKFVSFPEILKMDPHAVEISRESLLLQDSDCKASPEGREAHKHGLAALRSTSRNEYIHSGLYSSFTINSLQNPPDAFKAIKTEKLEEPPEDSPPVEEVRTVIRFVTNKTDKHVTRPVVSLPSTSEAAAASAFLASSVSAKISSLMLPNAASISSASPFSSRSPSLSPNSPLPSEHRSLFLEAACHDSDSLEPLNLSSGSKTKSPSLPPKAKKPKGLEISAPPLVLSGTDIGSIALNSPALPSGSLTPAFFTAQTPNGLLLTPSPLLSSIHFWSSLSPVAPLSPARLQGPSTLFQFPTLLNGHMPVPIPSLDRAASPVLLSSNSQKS
Outline: as §1

FEV = biological target: T7, FEV (Homo sapiens, UniProt Q99581 1-238); settings: protein: recombinant; tags: N-terminal GST; dsDNA, one strand shown
T7 sequence: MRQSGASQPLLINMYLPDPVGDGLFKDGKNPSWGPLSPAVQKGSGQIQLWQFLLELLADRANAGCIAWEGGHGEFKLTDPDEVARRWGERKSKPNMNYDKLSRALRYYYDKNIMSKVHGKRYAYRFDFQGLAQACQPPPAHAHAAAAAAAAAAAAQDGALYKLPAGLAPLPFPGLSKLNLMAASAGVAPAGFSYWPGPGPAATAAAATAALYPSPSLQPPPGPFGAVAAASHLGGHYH
Outline: as §1

ETV5 = ETV5 (Homo sapiens, UniProt P41161 1-510); settings: protein: recombinant; tags: N-terminal GST; dsDNA, one strand shown
Outline: as §1

HSF1 = HSF1 (Homo sapiens, UniProt Q00613 1-529); settings: protein: recombinant; tags: N-terminal GST; chain copies: 3; dsDNA, one strand shown
Outline: as §1

SPIC = biological target: T8, SPIC (Homo sapiens, UniProt Q8N5J4 1-248); settings: protein: recombinant; tags: N-terminal GST; dsDNA, one strand shown
T8 sequence: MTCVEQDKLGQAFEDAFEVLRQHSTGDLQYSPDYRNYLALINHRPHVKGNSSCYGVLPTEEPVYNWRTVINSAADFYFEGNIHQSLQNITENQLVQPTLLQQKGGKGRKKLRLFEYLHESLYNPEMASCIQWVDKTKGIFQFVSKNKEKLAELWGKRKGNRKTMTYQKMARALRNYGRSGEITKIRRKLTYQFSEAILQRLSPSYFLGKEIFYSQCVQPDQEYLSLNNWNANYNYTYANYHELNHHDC
Outline: as §1

ELF4 = ELF4 (Homo sapiens, UniProt Q99607 1-663); settings: protein: recombinant; tags: N-terminal GST; dsDNA, one strand shown
Outline: as §1

ELK4 = biological target: T9, ELK4 (Homo sapiens, UniProt P28324-2 1-405); settings: protein: recombinant; tags: N-terminal GST; dsDNA, one strand shown
T9 sequence: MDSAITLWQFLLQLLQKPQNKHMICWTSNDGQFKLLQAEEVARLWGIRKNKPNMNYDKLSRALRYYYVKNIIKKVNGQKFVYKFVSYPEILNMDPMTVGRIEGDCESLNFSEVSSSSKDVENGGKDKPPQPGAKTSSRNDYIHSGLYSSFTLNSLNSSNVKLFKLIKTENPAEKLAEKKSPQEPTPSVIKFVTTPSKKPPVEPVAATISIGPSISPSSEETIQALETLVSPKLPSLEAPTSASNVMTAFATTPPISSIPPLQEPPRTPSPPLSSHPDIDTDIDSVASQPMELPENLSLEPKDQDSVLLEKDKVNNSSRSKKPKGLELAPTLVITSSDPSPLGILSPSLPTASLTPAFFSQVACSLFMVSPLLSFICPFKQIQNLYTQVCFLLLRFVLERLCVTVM
Outline: as §1

ELF3 = biological target: T10, ELF3 (Homo sapiens, UniProt P78545 1-371); settings: protein: recombinant; tags: N-terminal GST; dsDNA, one strand shown
T10 sequence: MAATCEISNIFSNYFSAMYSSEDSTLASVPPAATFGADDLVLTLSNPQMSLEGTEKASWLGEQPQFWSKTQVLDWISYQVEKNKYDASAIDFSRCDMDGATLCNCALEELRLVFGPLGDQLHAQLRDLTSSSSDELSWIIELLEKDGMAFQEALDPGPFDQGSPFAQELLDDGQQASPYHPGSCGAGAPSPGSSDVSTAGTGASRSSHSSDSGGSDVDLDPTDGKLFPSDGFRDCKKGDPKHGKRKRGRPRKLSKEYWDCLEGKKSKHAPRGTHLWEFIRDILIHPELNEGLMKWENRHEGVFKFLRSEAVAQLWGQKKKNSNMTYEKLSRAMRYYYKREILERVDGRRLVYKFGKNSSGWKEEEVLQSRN
Outline: as §1

CRX = CRX (Homo sapiens, UniProt O43186 1-299); settings: protein: recombinant; tags: N-terminal GST; dsDNA, one strand shown
Outline: as §1

ETV1 = ETV1 (Homo sapiens, UniProt P50549 1-477); settings: protein: recombinant; tags: N-terminal GST; dsDNA, one strand shown
Outline: as §1

Chain of ELF1 (P32519 whole entry): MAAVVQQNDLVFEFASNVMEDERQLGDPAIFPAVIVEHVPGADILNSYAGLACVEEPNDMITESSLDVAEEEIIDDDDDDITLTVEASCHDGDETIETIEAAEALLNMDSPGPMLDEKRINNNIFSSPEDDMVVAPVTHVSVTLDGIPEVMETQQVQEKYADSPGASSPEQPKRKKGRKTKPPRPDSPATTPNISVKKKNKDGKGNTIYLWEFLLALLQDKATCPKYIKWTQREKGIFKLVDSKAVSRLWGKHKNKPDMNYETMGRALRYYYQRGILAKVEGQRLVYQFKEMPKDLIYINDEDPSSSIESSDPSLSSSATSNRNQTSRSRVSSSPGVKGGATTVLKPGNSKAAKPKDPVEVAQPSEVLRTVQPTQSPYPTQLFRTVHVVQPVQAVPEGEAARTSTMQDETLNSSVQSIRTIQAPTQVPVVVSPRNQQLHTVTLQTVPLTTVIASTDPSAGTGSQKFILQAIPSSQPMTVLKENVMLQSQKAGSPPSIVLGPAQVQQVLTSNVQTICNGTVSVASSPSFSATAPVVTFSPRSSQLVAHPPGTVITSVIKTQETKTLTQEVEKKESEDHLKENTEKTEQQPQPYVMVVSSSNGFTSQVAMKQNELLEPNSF
Chain of ETV5 (P41161 whole entry): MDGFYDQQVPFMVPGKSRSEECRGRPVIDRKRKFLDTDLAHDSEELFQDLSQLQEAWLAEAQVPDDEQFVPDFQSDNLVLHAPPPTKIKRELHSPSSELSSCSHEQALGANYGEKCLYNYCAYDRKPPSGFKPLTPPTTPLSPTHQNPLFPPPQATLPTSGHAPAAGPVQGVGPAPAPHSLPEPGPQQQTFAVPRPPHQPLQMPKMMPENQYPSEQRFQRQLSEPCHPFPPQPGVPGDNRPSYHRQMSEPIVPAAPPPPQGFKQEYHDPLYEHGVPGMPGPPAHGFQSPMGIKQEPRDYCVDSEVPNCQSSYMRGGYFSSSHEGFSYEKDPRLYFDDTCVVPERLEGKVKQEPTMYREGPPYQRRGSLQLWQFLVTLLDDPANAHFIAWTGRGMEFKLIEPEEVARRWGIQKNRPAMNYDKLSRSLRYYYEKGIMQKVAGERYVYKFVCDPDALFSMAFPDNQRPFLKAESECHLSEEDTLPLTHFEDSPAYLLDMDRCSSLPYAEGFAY
Chain of HSF1 (Q00613 whole entry): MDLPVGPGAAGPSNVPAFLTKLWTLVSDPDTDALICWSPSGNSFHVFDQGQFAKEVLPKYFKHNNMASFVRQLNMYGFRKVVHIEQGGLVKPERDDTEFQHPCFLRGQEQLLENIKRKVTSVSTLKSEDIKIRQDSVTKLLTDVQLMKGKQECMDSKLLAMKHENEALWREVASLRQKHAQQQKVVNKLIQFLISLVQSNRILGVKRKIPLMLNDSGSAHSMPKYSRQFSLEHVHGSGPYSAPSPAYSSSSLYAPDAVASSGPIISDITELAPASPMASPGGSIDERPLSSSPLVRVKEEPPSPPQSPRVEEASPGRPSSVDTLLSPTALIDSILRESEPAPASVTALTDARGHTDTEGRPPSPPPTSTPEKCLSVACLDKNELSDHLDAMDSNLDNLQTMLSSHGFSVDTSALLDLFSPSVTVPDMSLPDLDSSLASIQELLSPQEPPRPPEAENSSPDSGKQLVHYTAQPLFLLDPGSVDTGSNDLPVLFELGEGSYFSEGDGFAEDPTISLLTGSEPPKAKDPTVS
Chain of CRX (O43186 whole entry): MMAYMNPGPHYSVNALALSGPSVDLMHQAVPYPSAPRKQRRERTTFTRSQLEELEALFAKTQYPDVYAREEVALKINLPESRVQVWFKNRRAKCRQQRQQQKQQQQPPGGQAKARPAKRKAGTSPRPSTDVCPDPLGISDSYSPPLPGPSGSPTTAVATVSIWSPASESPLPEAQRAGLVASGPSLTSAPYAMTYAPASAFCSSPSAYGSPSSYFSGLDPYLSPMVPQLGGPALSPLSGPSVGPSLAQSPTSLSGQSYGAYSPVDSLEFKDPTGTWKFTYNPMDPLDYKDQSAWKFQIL
Chain of SPIB (Q01892 whole entry): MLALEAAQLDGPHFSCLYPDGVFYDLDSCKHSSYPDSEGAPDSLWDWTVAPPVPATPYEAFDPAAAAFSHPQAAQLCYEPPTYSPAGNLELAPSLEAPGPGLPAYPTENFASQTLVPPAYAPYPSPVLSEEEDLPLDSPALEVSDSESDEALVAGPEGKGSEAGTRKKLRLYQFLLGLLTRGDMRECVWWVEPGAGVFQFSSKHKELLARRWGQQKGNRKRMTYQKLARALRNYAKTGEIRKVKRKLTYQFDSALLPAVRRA
Chain of ELF4 (Q99607 whole entry): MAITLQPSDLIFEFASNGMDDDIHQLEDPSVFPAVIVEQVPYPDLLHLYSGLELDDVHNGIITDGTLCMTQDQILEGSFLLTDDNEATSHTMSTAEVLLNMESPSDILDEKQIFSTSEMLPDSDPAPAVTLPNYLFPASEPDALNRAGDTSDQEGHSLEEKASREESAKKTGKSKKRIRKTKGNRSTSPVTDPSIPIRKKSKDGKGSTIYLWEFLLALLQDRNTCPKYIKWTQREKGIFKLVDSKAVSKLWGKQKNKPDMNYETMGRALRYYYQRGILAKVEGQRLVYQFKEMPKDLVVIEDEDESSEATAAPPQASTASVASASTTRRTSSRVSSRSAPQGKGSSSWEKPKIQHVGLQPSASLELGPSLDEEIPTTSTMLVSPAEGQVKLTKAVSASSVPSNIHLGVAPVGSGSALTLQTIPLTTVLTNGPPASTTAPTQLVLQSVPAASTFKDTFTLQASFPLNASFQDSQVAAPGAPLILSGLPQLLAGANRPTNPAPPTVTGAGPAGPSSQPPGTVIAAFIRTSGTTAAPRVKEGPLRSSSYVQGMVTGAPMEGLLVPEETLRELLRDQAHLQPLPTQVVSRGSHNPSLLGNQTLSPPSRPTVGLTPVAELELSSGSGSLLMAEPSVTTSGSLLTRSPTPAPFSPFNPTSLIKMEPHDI
Chain of ETV1 (P50549 whole entry): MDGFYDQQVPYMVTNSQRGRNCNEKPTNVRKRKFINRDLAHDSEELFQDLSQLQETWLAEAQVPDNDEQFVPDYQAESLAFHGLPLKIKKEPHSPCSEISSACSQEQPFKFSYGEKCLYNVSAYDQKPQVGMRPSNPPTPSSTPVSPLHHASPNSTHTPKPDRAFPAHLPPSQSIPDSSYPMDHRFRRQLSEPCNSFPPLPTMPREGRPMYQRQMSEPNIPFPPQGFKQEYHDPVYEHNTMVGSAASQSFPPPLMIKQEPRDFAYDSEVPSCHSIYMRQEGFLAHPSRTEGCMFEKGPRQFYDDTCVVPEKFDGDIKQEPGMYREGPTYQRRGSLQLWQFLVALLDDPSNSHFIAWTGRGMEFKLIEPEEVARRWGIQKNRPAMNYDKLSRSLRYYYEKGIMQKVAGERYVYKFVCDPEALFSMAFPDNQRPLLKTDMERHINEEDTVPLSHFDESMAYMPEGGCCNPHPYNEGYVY

**Q.** Which results are given for AAGGTT?
**A.** binding signal (FLI1): 1.09 fold enrichment (6-mer frequency, TF over GST control); binding signal (ELK1): 1.15 fold enrichment (6-mer frequency, TF over GST control); binding signal (GABPA): 1.13 fold enrichment (6-mer frequency, TF over GST control); binding signal (ERG): 1.07 fold enrichment (6-mer frequency, TF over GST control); binding signal (ELF1): 1.05 fold enrichment (6-mer frequency, TF over GST control); binding signal (EHF): 1.1 fold enrichment (6-mer frequency, TF over GST control); binding signal (SPIB): 1.01 fold enrichment (6-mer frequency, TF over GST control); binding signal (ELK3): 1.12 fold enrichment (6-mer frequency, TF over GST control); binding signal (FEV): 1.02 fold enrichment (6-mer frequency, TF over GST control); binding signal (ETV5): 1.01 fold enrichment (6-mer frequency, TF over GST control); binding signal (HSF1): 1.27 fold enrichment (6-mer frequency, TF over GST control); binding signal (SPIC): 1.03 fold enrichment (6-mer frequency, TF over GST control); binding signal (ELF4): 1.09 fold enrichment (6-mer frequency, TF over GST control); binding signal (ELK4): 1.12 fold enrichment (6-mer frequency, TF over GST control); binding signal (ELF3): 1.35 fold enrichment (6-mer frequency, TF over GST control); binding signal (CRX): 1.17 fold enrichment (6-mer frequency, TF over GST control); binding signal (ETV1): 1.07 fold enrichment (6-mer frequency, TF over GST control)
